We go through 108 compounds from the supplement of paper PMC11150407.

Each structure is given as a SMILES string. About 45 (2%) of roughly 3,000 compounds showed an effect of 50% or more. The sample holds strong results, similar compounds and a random draw of the others, so the mix is not that of the screen.

The subject of the experiment is MOLM1 and UCSD/AML1 (averaged). Nature of the experiment: cell viability relative to DMSO control (POC); higher = less growth inhibition. As to conditions: 1 µM; 72 h. The procedure:
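Primary viability screen in the 3q26 EVI1-high AML cell lines MOLM1 and UCSD/AML1, compounds at 1 uM for 72 h. ATP CellTiter-Glo read-out given as percent viable over DMSO control (POC), averaged over duplicates. This mapping covers the TimTec NDL-3000 natural derivative library, whose compounds are identified by TimTec catalogue codes (ST...).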
`CCOC(=O)c1c(CSCc2ccccc2)n(-c2ccccc2)c2cc(Br)c(OC)cc12`: the cell viability (in general, a read-out of living cells in per cent, often relative to untreated cells) was determined as 110%.
Regarding `COc1ccc2c(=O)c(O)c(-c3ccccc3)oc2c1`, the cell viability turned out to be 62.7%.
Turning to `COc1cc(C(=O)Oc2ccccc2)cc(OC)c1OC`, the cell viability was found to be 108%.
In the case of `COc1ccc2c(O)c([N+](=O)[O-])c(=O)oc2c1`, the cell viability is 105%.
For the compound `CCOC(=O)[C@H]1CCC(=O)N1`, the cell viability came to 17.6%.
`COc1ccc(Br)cc1/C=C/C(=O)O`: the cell viability worked out at 95.6%.
The same measure for `Cc1ccc(-n2c(SCc3cn4ccccc4n3)nc3c(=O)[nH]cnc32)cc1`: 98.3%.
Turning to `Cc1ccc(-n2c(SCc3ccccc3F)nc3c(=O)[nH]cnc32)cc1`, the cell viability is 95.2%.
`Cc1ccc(C)c(NC(=O)CN2CCN(Cc3cc(=O)oc4cc(C)ccc34)CC2)c1`: the cell viability was 98.3%.
For the compound `COC(=O)c1ccc(NC(=O)c2cc(OC)c(OC)c(OC)c2)cc1`, the cell viability turned out to be 23.1%.
Turning to `Cc1ncnc2nc[nH]c12`, the cell viability amounted to 3.11%.
For `Cc1cc(C)c(NC(=O)Cn2c(=O)cc(C(=O)N3CCc4ccccc4C3)c3ccccc32)c(C)c1`, the cell viability was determined as 100%.
Under `O=C(/C=C/c1ccc2c(c1)OCO2)c1ccc2c(c1)OCCO2` stands 104%; under `O=C(O)c1ccccc1-c1c2ccc(=O)c(Br)c-2oc2c(Br)c(O)ccc12`, 103%.
The same measure for `CCOC(=O)N1CCc2[nH]c3ccc(C)cc3c2C1`: 42.4%.
As to `O=C(/C=C/c1cccc(NC(=O)c2ccc(Br)cc2)c1)c1cccc(NC(=O)c2ccc(Br)cc2)c1`, the cell viability came out at 1.83%.
On to `COc1cc(C(=O)CCNc2ccc(F)cc2)cc(OC)c1OC`, for which the cell viability turned out to be 78.3%.
With `COc1ccc(C(=O)N2CCN(Cc3cc(=O)oc4cc(C)ccc34)CC2)c(OC)c1`, the cell viability was 93%.
As for `O=C(Cn1c(=O)cc(C(=O)N2CCCCC2)c2ccccc21)Nc1ccc(F)cc1`, the cell viability was 89.9%.
For `COC(=O)c1cc(O)cc(O)c1`, the cell viability turned out to be 104%.
The same measure for `COc1cc(C(=O)N2c3ccccc3CC2C)cc(OC)c1OC` (stereo not drawn): 91.9%.
The same measure for `COc1ccc(C(=O)/C=C/c2ccccc2)c(O)c1`: 101%; for `COc1ccc(Nc2nc(N)c(C(=O)c3ccc(OC)c(OC)c3)s2)cc1`: 15.4%; for `O=c1[nH]c(=O)n(C2C[C@H](O)[C@@H](CO)O2)cc1I` (stereo partly drawn): 89.8%.
Take `CCOc1ccccc1C1CCCC2(O)CCN(CC(=O)NCc3ccco3)CC12` (stereo not drawn): the cell viability was 99.5%.
As to `COc1cc(C(=O)N2CCOCC2)cc(OC)c1OC`, the cell viability was determined as 98.2%.
In the case of `COc1ccc(-c2cc(=O)c3ccccc3o2)c(OC)c1`, the cell viability was 113%.
Turning to `N#CC1=C(N)Oc2cc(O)ccc2C1c1cccc([N+](=O)[O-])c1` (stereo not drawn), the cell viability worked out at 101%.
`COc1ccc(OC)c(NC(=O)c2cc(OC)c(OC)c(OC)c2)c1`: the cell viability is 85.9%.
Under `CC1(C(=O)O)CCC2(C)CCC3(C)C(=CC(=O)C4C5(C)CCC(OC6OC(C(=O)O)C(O)C(O)C6OC6OC(C(=O)O)C(O)C(O)C6O)CC5CCC43C)C2C1.CC1(C(=O)O)CCC2(C)CCC3(C)C(=CC(=O)C4C5(C)CCC(OC6OC(C(=O)O)C(O)C(O)C6OC6OC(C(=O)O)C(O)C(O)C6O)CC5CCC43C)C2C1.CC1(C(=O)O)CCC2(C)CCC3(C)C(=CC(=O)C4C5(C)CCC(OC6OC(C(=O)O)C(O)C(O)C6OC6OC(C(=O)O)C(O)C(O)C6O)CC5CCC43C)C2C1.[Fe]` (stereo not drawn) stands 91.5%; under `O=C(N/N=C/c1cc(N=Nc2cccc3ccccc23)ccc1O)c1ccc2c(c1)OCO2`, 64.5%; under `COc1cc(C2C(C#N)=C(N)Oc3cc(N)ccc32)cc(OC)c1OC` (stereo not drawn), 13.5%.
For `CC(Cl)COC(=O)/C=C/c1ccc([N+](=O)[O-])cc1` (stereo not drawn), the cell viability stood at 108%.
`O=C(CCNc1n[nH]c(=O)[nH]c1=O)N/N=C/c1cccnc1`: the cell viability was 93%.
The same measure for `CCOC(=O)C1=C(C)N(C)C(=O)NC1c1cc(Br)c(O)c(OC)c1` (stereo not drawn): 116%; for `CCN(CC)c1ccc2cc(-c3ccccc3)c(=O)oc2c1`: 96.9%.
Under `COc1cc(C(=O)N2c3ccccc3C(C)=CC2(C)C)cc(OC)c1OC` stands 29.3%.
Under `COc1cc(C(=O)NC(C(=O)O)C(C)C)cc(OC)c1OC` (stereo not drawn) stands 103%.
As to `COc1cc(C(=O)Nc2ccccc2NC(=O)c2cc(OC)c(OC)c(OC)c2)cc(OC)c1OC`, the cell viability was determined as 95.9%.
In the case of `COC(=O)c1c(C)n(CCOc2ccc(F)cc2)c2ccc(O)cc12`, the cell viability was 96.9%.
On to `O=C(O)c1cccc(Nc2nc(-c3ccc(Cl)cc3)nc3ccccc23)c1`, for which the cell viability was 90%.
As for `Cc1ccc2c(CN3CCN(Cc4ccc(Cl)cc4)CC3)cc(=O)oc2c1`, the cell viability came out at 96.2%.
In the case of `N#CC1=C(N)Oc2[nH]c(=O)[nH]c(=O)c2C1c1ccccc1F` (stereo not drawn), the cell viability amounted to 94.3%.
The same measure for `CCCCc1ccc(NC(=O)c2cc(OC)c(OC)c(OC)c2)cc1`: 49.6%.
With `Nc1nc2ncc(CNc3ccc(C(=O)N[C@H](CCC(=O)O)C(=O)O)cc3)nc2c(=O)[nH]1`, the cell viability stood at 102%.
On to `CNC(=O)c1ccccc1NC(=O)C(=O)c1c[nH]c2ccccc12`, for which the cell viability was found to be 111%.
Under `COc1ccc(/C=C/C(=O)O)cc1COc1ccccc1` stands 101%; under `COc1ccc(/C=C/C(=O)Oc2ccc(C(C)C)cc2)c(OC)c1`, 101%.
Under `O=[N+]([O-])C1=Cc2ccccc2OC1c1ccc2c(c1)OCO2` (stereo not drawn) stands 2.67%.
`COc1cc(C(=O)Nc2ccc3c(c2)ncn3C)cc(OC)c1OC`: the cell viability was found to be 19%.
The same measure for `Cc1ccc(C)c(-c2nc(CSc3nc4c(=O)[nH]cnc4n3C)c(C)o2)c1`: 103%; for `Cc1cccc(NC(=O)CSc2nc3c(=O)[nH]cnc3n2C)c1C`: 95.1%; for `COc1cc(C(=O)/C=C2\C(=O)Nc3ccccc32)cc(OC)c1OC`: 21.6%.
As to `COc1ccc(C(NS(=O)(=O)c2ccc(C)cc2)c2nccc3cc(OC)c(OC)cc23)cc1OC` (stereo not drawn), the cell viability was found to be 98.4%.
The same measure for `Cc1cc2oc(=O)cc(O)c2cc1C`: 95.7%; for `COc1ccc(/C=C(\C#N)C(=O)OC(C)C)c(OC)c1OC`: 106%.
The same measure for `Cc1ccc2oc(-c3ccccc3C)cc(=O)c2c1`: 21.6%; for `O=C(/C=C/c1ccccc1)c1ccc(O)cc1`: 2.68%.
Consider `COc1ccc(OC)c2c(C)cc(SCC(=O)c3ccc4c(c3)OCCO4)nc12`, for which the cell viability turned out to be 101%.
Under `CC(C)c1ccc(/C=C/C(=O)N2CCC3(O)CCCCC3C2c2ccc(F)cc2)cc1` (stereo not drawn) stands 77.9%; under `O=C(/C=C/c1ccc(O)cc1)c1ccc(O)cc1O`, 102%; under `COC(=O)C1=C(C)NC(SCC(=O)c2ccc3c(c2)OCO3)=C(C#N)C1c1cccs1` (stereo not drawn), 95.7%.
The same measure for `COc1ccc(/C=C/C(=O)c2ccc(O)cc2C)cc1`: 22.5%; for `O=C(O)/C=C/c1ccc([N+](=O)[O-])cc1`: 109%.
Consider `COc1ccc(C(=O)Nc2ccc3ncn(C)c3c2)cc1OC`, for which the cell viability was found to be 101%.
The same measure for `Cc1ccc(-n2c(SCC(=O)Nc3ccccc3C(F)(F)F)nc3c(=O)[nH]cnc32)cc1`: 108%.
Under `COc1ccc(C(=O)c2sc(Nc3ccc(F)cc3)nc2N)cc1OC` stands 101%; under `CC(C)C(=O)NCC(=O)NCC(=O)O`, 98.8%.
For `CCC(O)/N=C/c1c(O)c(O)c(C(C)C)c2cc(C)c(-c3c(C)cc4c(C(C)C)c(O)c(O)c(/C=N/C(O)CC)c4c3O)c(O)c12` (stereo not drawn), the cell viability came out at 88.9%.
Turning to `CC(=O)c1nc2ccccc2n1CC(=O)NCCOc1ccccc1`, the cell viability amounted to 98.2%.
Turning to `CCOc1ccc2oc(=O)cc(CN3CCN(CC(=O)Nc4cc(F)ccc4F)CC3)c2c1`, the cell viability came to 98.5%.
As for `Cn1c(=O)c2c(nc3n2CC(C24CC5CC(CC(C5)C2)C4)=NN3CCO)n(C)c1=O`, the cell viability stood at 106%.
Regarding `CCN(CC)CCC(=O)c1ccc(OC)c(OC)c1`, the cell viability is 98.6%.
The same measure for `CCOC(=O)N1CCc2[nH]c3ccc(Cl)cc3c2C1`: 89.6%.
With `COc1ccc(-c2cc(=O)c3cc(O)ccc3o2)cc1`, the cell viability is 71.1%.
Take `CCOc1ccc2oc(=O)cc(CN3CCNCC3)c2c1`: the cell viability worked out at 90.2%.
The same measure for `Cc1ccccc1C(=O)OCC1CCCN2CCCCC12.O.O.O.O.O.O.O=[N+]([O-])O.O=[N+]([O-])O.[Co]` (stereo not drawn): 104%; for `COc1cc(C(=O)N2CCN(c3cccc(C)c3C)CC2)cc(OC)c1OC`: 12.5%; for `COc1cc(C(=O)Nc2ccccc2C(=O)NCc2ccccc2)cc(OC)c1OC`: 85.2%.
For the compound `Cc1ccccc1-c1cc(=O)c2cc(Br)ccc2o1`, the cell viability was 106%.
Under `O=C(O)/C=C/c1c(Cl)cccc1Cl` stands 94.6%.
The same measure for `CC1(C)C2CCC1(CS(=O)(=O)Nc1ccncc1)C(=O)C2` (stereo not drawn): 106%; for `Cc1ccc2oc(C(Cl)(Cl)Cl)cc(=O)c2c1`: 26.6%; for `COc1ccccc1CNC(=O)c1cc(OC)c(OC)c(OC)c1`: 100%.
Take `Cc1ccc(NC(=O)CSc2nc3c(=O)[nH]cnc3n2CC2CCCO2)c(Cl)c1` (stereo not drawn): the cell viability worked out at 98.7%.
Under `CCOc1ccc(/C=C2/Oc3ccc(C(=O)OC)cc3C2=O)cc1OCC` stands 96.6%; under `O=c1c(O)c(-c2ccc(F)cc2)oc2cc(Cl)ccc12`, 100%.
Under `O=C(CCNc1cccc(Cl)c1)c1cc2ccccc2oc1=O` stands 115%; under `COc1cc(N(C(C)=O)C2OC(COC(C)=O)C(OC(C)=O)C(OC(C)=O)C2OC(C)=O)c(OC)c2c(C)cc(C)nc12` (stereo not drawn), 98.5%.
Consider `COc1ccc(NC(=O)CSc2nc3c(=O)[nH]cnc3n2-c2ccc(C)cc2)cc1OC`, for which the cell viability was determined as 92.8%.
The same measure for `CCN(CC)c1ccc2cc(-c3ccc(OC)cc3)c(=O)oc2c1`: 88.7%.
Take `COc1cc(C(=O)Nc2ccccc2C(=O)Nc2ccccc2)cc(OC)c1OC`: the cell viability worked out at 36%.
`CN1CCN(Cc2c(O)ccc3cc(-c4nc5ccccc5s4)c(=O)oc23)CC1`: the cell viability was determined as 101%.
The same measure for `O=C(Cn1c(=O)cc(C(=O)N2CCc3ccccc3C2)c2ccccc21)Nc1ccc(Cl)cc1`: 105%; for `COc1cc(O)c(C(=O)/C=C/c2ccco2)c(OC)c1`: 112%; for `O=C1C[C@H](n2nc(-c3ccccc3Br)oc2=S)[C@H]2CO[C@@H]1O2`: 55.5%.
Under `O=c1cc(-c2ccccc2Cl)oc2c(Br)cc(Cl)cc12` stands 112%.
The same measure for `N#CC1=C(N)Oc2cc(O)ccc2C1c1cccc(C(F)(F)F)c1` (stereo not drawn): 22.1%; for `COc1ccc(/C=C/C(=O)N2CCc3c([nH]c4ccccc34)C2c2ccc(OC)cc2)cc1` (stereo not drawn): 90.2%.
On to `COC(=O)C1=C(C)NC(SC)=C(C#N)C1c1cc(OC)c(OC)c(OC)c1` (stereo not drawn), for which the cell viability is 18.3%.
The same measure for `O=C(/C=C/c1cccc(Cl)c1)c1ccc(OC(=O)c2cccc([N+](=O)[O-])c2)cc1`: 102%; for `COc1cc(OC)cc(C(=O)Nc2cc(OC)cc(S(=O)(=O)c3ccc(Cl)cc3)c2)c1`: 92.8%.
The same measure for `Cc1ccc2[nH]c(C)c(CCNS(=O)(=O)c3ccc4c(c3)OCCO4)c2c1`: 99.4%; for `Cc1cc2c(c(O)c1-c1c(C)cc3c(c1O)/C(=C/Nc1c(C)n(C)n(-c4ccccc4)c1=O)C(=O)C(O)=C3C(C)C)/C(=C/Nc1c(C)n(C)n(-c3ccccc3)c1=O)C(=O)C(O)=C2C(C)C`: 84.6%.
As for `Cc1ccc2c(CN3CCN(Cc4ccc(Br)cc4F)CC3)cc(=O)oc2c1`, the cell viability was 100%.
On to `O=C(/C=C/c1ccc([N+](=O)[O-])cc1)NCc1ccc2c(c1)OCO2`, for which the cell viability amounted to 97%.
In the case of `O=C(O)c1ccc2[nH]c3c(c2c1)CCCC3`, the cell viability came out at 95.7%.
The same measure for `CC(=O)/C=C(\C)NC(C)C(=O)O` (stereo not drawn): 102%.
